The values that follow come from PubChem BioAssay.

The nature of test [1]: growth inhibition of DIPG glioma cells, dose response, cell-based, SU-DIPG-XVII, MIPE5.0, CellTiter-Glo, qHTS (AID 1347060).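 As to AC50: cells exposed to compound for 48 hours before viability readout.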 The note with it: SU-DIPG-XVII viability, CellTiter-Glo ATP luminescence.
Test [2] can be described thus: growth inhibition of DIPG glioma cells, dose response, cell-based, SU-DIPG-XIII, MIPE4.0, CellTiter-Glo, qHTS (AID 1347061; cut-off not given, nearly all actives have AC50 up to about 37 µM;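 also: cells exposed to compound for 48 hours before readout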). The note with it: SU-DIPG-XIII viability, CellTiter-Glo ATP luminescence.
A short description of test [3]: growth inhibition of DIPG glioma cells, dose response, cell-based, JHH-DIPG-1, MIPE4.0, CellTiter-Glo, qHTS (AID 1347062; cut-off not given, nearly all actives have AC50 up to about 27 µM;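 as to AC50: cells exposed to compound for two days before readout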). The note with it: JHH-DIPG-1 viability, CellTiter-Glo ATP luminescence. (In ATP-based viability assays light output follows the ATP content of the culture.)
Test [4] can be described thus: growth inhibition of DIPG glioma cells, dose response, cell-based, SU-DIPG-IV, MIPE4.0, CellTiter-Glo, qHTS (AID 1347063; cut-off not given, nearly all actives have AC50 up to about 30 µM;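 also: compound exposure lasted 48 hours before the viability readout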). The note with it: SU-DIPG-IV viability, CellTiter-Glo ATP luminescence.
The nature of test [5]: growth inhibition of DIPG glioma cells, dose response, cell-based, SU-DIPG-XIII, MIPE5.0, CellTiter-Glo, qHTS (AID 1347064; cut-off not given, nearly all actives have AC50 up to about 23 µM;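 as to AC50: cells exposed to compound for 48 hours before the viability read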). The note with it: SU-DIPG-XIII viability, CellTiter-Glo ATP luminescence.
Test [6] in a line: viability loss in pontine glioma line – cell-based, SU-DIPG-XXV, MIPE5.0, CellTiter-Glo, qHTS, dose response (AID 1347065).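 Also: cells exposed to compound for 48 hours before ATP readout.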 The note with it: CellTiter-Glo ATP luminescence.
A short description of test [7]: SU-DIPG-VI glioma cell viability, MIPE4.0 library, CellTiter-Glo luminescence, qHTS (AID 1347066; cut-off not given, nearly all actives have AC50 up to about 30 µM;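 also: cells exposed to compound for 48 hours before readout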). The note with it: CellTiter-Glo ATP luminescence.
Test [8] is described as follows: JHH-DIPG-1 glioma cell viability, MIPE5.0 library, CellTiter-Glo luminescence, qHTS (AID 1347067).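 Also: cells exposed to compound for 48 hours before readout.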 The note with it: JHH-DIPG-1 glioma viability, CellTiter-Glo ATP luminescence.
The nature of test [9]: SU-DIPG-XXV glioma cell viability, MIPE5.0 library, qHTS (AID 1347068; cut-off not given, nearly all actives have IC50 up to about 30 µM;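 as to IC50: cells exposed to compound for 48 hours before viability readout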). On the technique in general: In qHTS, concentration-response curves come from the screen itself.
The nature of test [10]: sensitizers of A549 cells to miR-34 induction, primary screen, imaging, A549 dox-inducible miR-34, nuclei and caspase counts (AID 1347080;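 active = compounds whose cell count with miR-34 switched on is under 0.7 times the count with it off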). The note with it: A549 miR-34 inducible, Hoechst nuclei count, 48 h.
Test [11] can be described thus: modifiers of HSF1 nuclear foci, imaging, Selleck Cancer Library (AID 1347162; in the data active = plate-normalised HSF1 focus index below about 0.46). The note with it: human cells, at 10 µM; SSMD: measured here: HSF1 foci SSMD mean; cell count: measured here: cell number; plate-normalised HSF1 focus index: stronger effect = lower value.
Test [12] in a line: survival rescue of mitochondrial mutant cells in low glucose, primary screen, MELAS cybrids, Rieske KO mouse fibroblasts, CellTiter-Glo (AID 1508586;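 active = mean z-score across replicates of 1.96 or higher in either the MELAS or the Rieske mutant cell line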;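 also: z relative to plate mean and SD of compound and empty wells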).

Records with an inconclusive call do not appear. The source made the active and inactive calls. Unless noted, the limit is not given here; nearly all actives have AC50 up to about 26 µM.

In general, AC50 refers to the concentration at which the activity in the assay is half-maximal. For orientation: IC50 means the midpoint of a concentration-inhibition curve. As for `Cc1cnc(Nc2ccc(F)cc2Cl)nc1-c1c[nH]c(C(=O)N[C@H](CO)c2cccc(Cl)c2)c1`, the concentration at half-maximal activity (AC50) is 1.32 µM (active) in test [1]; 18.7 µM (active) in [2]; 0.833 µM (active) in [3]; 0.469 µM (active) in test [4]; 1.32 µM (active) in [5]; 2.09 µM (active) in test [6]. In addition, the AC50 in test [7] is 18.7 µM (active); in [8], 0.833 µM (active). Besides, the IC50 in test [9] is 9.34 µM (active).

As to `CCC(=O)O[C@]1(C(=O)CO)CC[C@H]2[C@@H]3CCC4=CC(=O)CC[C@]4(C)[C@H]3CC[C@@]21C`, the outcome in test [1], in [2], in test [3], in [4], in test [5] and in [6] was inactive. In addition, the call in [7], in test [8] and in test [9] was inactive.

For the compound `O=C(NCCS(=O)(=O)c1ccc(C(F)(F)F)cn1)c1ccc(Cl)cc1`, the result in [1], in test [2], in [3], in test [4], in test [5] and in test [6] was inactive. Moreover, the compound was classed as inactive in test [7], in test [8] and in test [9]. Besides, the fold change in test [10] (stronger effect = lower value, cell number ratio, induced over uninduced) is 0.87 (inactive); in [10] (measured here: relative caspase fold change +Dox/-Dox), 0.351. Moreover, the cell count in test [10] (measured here: total cells with miR-34 induction, stronger effect = lower value) amounted to 7940; in test [10] (measured here: total cells without miR-34 induction), 9120; in [11], 7080. Besides, in [11], the SSMD was 3.34. Moreover, in test [11], the plate-normalised HSF1 focus index was 1.2 (inactive). The z-score is -0.369 (inactive) in test [12] (MELAS cybrid survival, CellTiter-Glo 48 h, stronger effect = higher value) and 0.00298 in test [12] (Rieske KO mouse fibroblast survival, CellTiter-Glo 72 h).

In the case of `CCn1cc(-c2ccnc3[nH]c(-c4cccc(CN(C)C)c4)cc23)c(-c2ccc(NC(=O)N(C)C)cc2)n1`, the AC50 in test [1] was 0.59 µM (active); in [2] it was 13.2 µM (active); in test [3], 16.6 µM (active); in test [4] it was 0.209 µM (active); in [5], 8.33 µM (active); in test [6], 0.525 µM (active). In addition, the figures for the AC50 in [7] and in test [8] were 20.9 µM (active) and 11.8 µM (active), respectively. The IC50 in test [9] was 7.42 µM (active).

`COc1cc(=C2C=c3ccccc3=N2)[nH]/c1=C/c1[nH]c(C)cc1C`: the AC50 in test [1] is 6.61 µM (active); in test [2] it was 14.8 µM (active); in [3] it was 4.69 µM (active); in test [4], 5.9 µM (active); in test [5], 3.32 µM (active); in test [6] it was 2.09 µM (active). For the same compound, the concentration at half-maximal activity (AC50) was 2.64 µM (active) in [7] and 5.9 µM (active) in [8]. Moreover, the IC50 in test [9] was 16.6 µM (active).

Consider `c1cc(CN2CCCNCCNCCCNCC2)ccc1CN1CCCNCCNCCCNCC1`, for which the call in [1], in [2], in test [3], in [4], in [5] and in test [6] was inactive. In addition, the compound was called inactive in [7], in [8] and in test [9].

As for `C=C1C(=O)[C@@]23C(CC[C@@H]1[C@H]2O)[C@@]12CO[C@]3(O)[C@@H](O)[C@@H]1C(C)(C)CC[C@@H]2O` (stereo not given in full), the half-maximal activity concentration (AC50) in [1] is 9.34 µM (active); in test [2] it was 7.43 µM (active); in [3], 4.18 µM (active); in test [4] it was 2.35 µM (active); in test [5], 6.61 µM (active); in test [6], 8.33 µM (active). For the same compound, the AC50 in test [7] is 3.72 µM (active); in test [8], 5.9 µM (active). Also, the IC50 in test [9] was 9.34 µM (active).

For `C[C@@]12O[C@@H](C[C@]1(O)CO)n1c3ccccc3c3c4c(c5c6ccccc6n2c5c31)CNC4=O`, the concentration at half-maximal activity (AC50) was 2.95 µM (active) in test [1]; 4.69 µM (active) in test [2]; 2.96 µM (active) in [3]; 8.33 µM (active) in test [4]; 1.32 µM (active) in test [5]; 0.186 µM (active) in test [6]. The AC50 is 8.33 µM (active) in test [7] and 1.86 µM (active) in [8]. Besides, in test [9], the IC50 was 2.63 µM (active).

Regarding `Clc1cccc(-n2nnnc2NCc2ccccc2Oc2ccccn2)c1Cl`, the result in [1], in [2], in test [3], in test [4], in [5] and in test [6] was inactive. Moreover, the result in test [7], in test [8] and in test [9] was inactive.
